Measured values as given in PubChem BioAssay (NCATS).
Results filed as inconclusive are left out. Where a call stands in place of a potency, no number is given. Active and inactive are the calls of the source. Calls follow the shape of the dose curve; as a rule, active = well fitted cell-killing curve with a large enough effect; inconclusive = small, poorly fitted or top-dose-only effect; inactive = flat fitted curve, though single readings scatter.

Test: Cell Viability - LYMP2-006 (AID 978); also: nearly all actives have a fitted effect of over 60% in size
Settings: LYMP2-006 lymphoblastoid cell viability, qHTS; series mostly up to 92.2 µM
Text: NIH Chemical Genomics Center [NCGC]
NIH Molecular Libraries Screening Centers Network [MLSCN]
National Institutes of Environmental Health Sciences [NIEHS]
National Toxicology Program [NTP]
We have developed a 1536-well cell-based assay for quantitative high throughput screening (qHTS) against a number of cell lines to determine in vitro cytotoxicity of small molecules. This particular assay uses a human lymphoblastoid cell line (LYMP2-006) purchased from Coriell Institute for Medical Research.
NCGC Assay Protocol Summary:
The CellTiter-Glo luminescent cell viability assay (Promega) is a homogeneous method to measure the number of viable cells in culture. The end point readout of this assay is based on quantitation of intracellular ATP, an indicator of metabolic activity, using the luciferase reaction. Luciferase catalyzes the oxidation of beetle Luciferin to oxyluciferin and light in the presence of ATP. The luminescent signal is proportional to amount of ATP present.
Using the CellTiter-Glo luminescent cell viability assay, the amount of cellular ATP was measured in the lymphoblastoid cell line with complete culture medium following compound treatment for 24 hours. The assay was performed in opaque white Kalypsys 1536-well plates. In the screen, tetraoctylammonium bromide was used as positive control. Library compounds were measured for their ability to cause acute toxicity in the cell line, as reflected by a decrease in intracellular ATP levels, in a concentration-dependent manner. […] AC50 values were determined from concentration-response data modeled with the standard Hill equation.
qHTS protocol for CellTiter Glo lymphoblastoid cellular assay
[Step] [Parameter] [Value] [Description]
1. Reagent; 5 uL; 2500 lymphoblastoid cells/well
2. Time; 5 hr; 37 C incubation
4. Controls; 23 nL; Tetraoctylammonium bromide 6.4pM to 92 uM
5. Time; 24 hr; 37 C incubation
6. Reagent; 5 uL; CellTiter Glo reagent
7. Time; 30 min; Room Temperature
8. Detection; Luminescence; Viewlux plate reader
Keywords: cell viability, cytotoxicity, lymphoblastoid cell line, luminescence, NTPHTS, NTPHTS_NCGC, NIEHS, DSSTox, MLSMR, MLSCN, NIH Roadmap, qHTS, NCGC
Potency is read from the fitted curve at half-maximal effect.

With `c1ccc2c(c1)ccc1cc3c(ccc4ccccc43)cc12` as the molecule, how does the Potency read?
The Potency was “inactive”.

Which Potency does the source give for `c1ccc2c(c1)-c1cccc3c1c-2cc1ccccc13` here?
Its Potency is “inactive”.

Which Potency does the source give for `O=C1OC2(c3cc(Br)c(O)c(Br)c3Oc3c2cc(Br)c(O)c3Br)c2c(Cl)c(Cl)c(Cl)c(Cl)c21` here?
Its Potency is “inactive”.

Which Potency does the source give for `CCCCCCCC[N+](CCCCCCCC)(CCCCCCCC)CCCCCCCC` here?
Its Potency is 5.01 µM (active).

Which Potency does the source give for `CN1[C@H]2CC(OC(=O)[C@H](CO)c3ccccc3)C[C@H]1[C@H]1O[C@H]12` (stereo partly drawn) here?
Its Potency is “inactive”.

For `Cc1cccc(O)c1C`, which Potency is on record?
Its Potency is “inactive”.

With `CCCCCC/C(C=O)=C\c1ccccc1` as the molecule, how does the Potency read?
The Potency was “inactive”.

With `O=C=Nc1ccc(Cc2ccc(N=C=O)cc2)cc1` as the molecule, how does the Potency read?
Its Potency is “inactive”.

With `O=[N+]([O-])c1cc([N+](=O)[O-])c2ccc(S(=O)(=O)O)cc2c1O` as the molecule, how does the Potency read?
Its Potency is “inactive”.

With `Nc1ccc2cc3ccccc3cc2c1` as the molecule, how does the Potency read?
Its Potency is “inactive”.

For `Cc1cc(O)c(C(C)(C)C)cc1Sc1cc(C(C)(C)C)c(O)cc1C`, which Potency is on record?
Its Potency is 31.6 µM (active).

For `CNc1ccc(O)cc1`, which Potency is on record?
The Potency was 12.6 µM (active).

With `Cc1cc(Nc2ccc(O)cc2)ccc1N` as the molecule, how does the Potency read?
The Potency was 50.1 µM (active).

Which Potency does the source give for `CN(C)c1ccc(C2(c3ccc(N(C)C)cc3)OC(=O)c3cc(N(C)C)ccc32)cc1` here?
The Potency was “inactive”.

For `O=C1OC(O)C(C(Cl)Cl)=C1Cl` (stereo not drawn), which Potency is on record?
The Potency was 25.1 µM (active).

For `CC(=O)Nc1ccc(C(=O)CCl)cc1`, which Potency is on record?
Its Potency is 10 µM (active).

Which Potency does the source give for `Oc1ccc2cc(SSc3ccc4cc(O)ccc4c3)ccc2c1` here?
The Potency was 50.1 µM (active).

For `C=CC(=O)OCCOCCOC(=O)C=C`, which Potency is on record?
The Potency was 25.1 µM (active).

Which Potency does the source give for `O=C(/C=C/c1ccc(O)c(O)c1)OC1C[C@](O)(C(=O)O)C[C@@H](O)[C@H]1O` (stereo partly drawn) here?
The Potency was “inactive”.

With `O=Cc1ccc(Cl)c(Cl)c1` as the molecule, how does the Potency read?
Its Potency is “inactive”.

For `O=C(OCC(COC(=O)c1ccccc1)(COC(=O)c1ccccc1)COC(=O)c1ccccc1)c1ccccc1`, which Potency is on record?
Its Potency is “inactive”.

With `CCC(C)Nc1ccc(NC(C)CC)cc1` (stereo not drawn) as the molecule, how does the Potency read?
Its Potency is 5.01 µM (active).

Which Potency does the source give for `C=C(C)c1ccccc1` here?
Its Potency is “inactive”.
